{"source": "PubChem BioAssay AID521", "about": "(Sanford-Burnham Center for Chemical Genomics, 2006)", "note": "Where “and” joins values, the source holds several entries; their conditions need not be identical. Equal entries are not always repeated. Among all 110,000 compounds or so, about 730 (0.66%) were called active. Cut-off read from the data, not from the text of the source: active = inhibition above about 50%; inconclusive = no clear call, values can overlap the other calls; inactive = below that. The entries come from a sample that favours actives as a whole. Where a structure was tested more than once in an assay, its records may differ in their call."}
{"target": "Tyrosine-protein phosphatase non-receptor type 7 (Homo sapiens) (UniProt P35236)", "sequence (P35236 whole entry, looked up)": "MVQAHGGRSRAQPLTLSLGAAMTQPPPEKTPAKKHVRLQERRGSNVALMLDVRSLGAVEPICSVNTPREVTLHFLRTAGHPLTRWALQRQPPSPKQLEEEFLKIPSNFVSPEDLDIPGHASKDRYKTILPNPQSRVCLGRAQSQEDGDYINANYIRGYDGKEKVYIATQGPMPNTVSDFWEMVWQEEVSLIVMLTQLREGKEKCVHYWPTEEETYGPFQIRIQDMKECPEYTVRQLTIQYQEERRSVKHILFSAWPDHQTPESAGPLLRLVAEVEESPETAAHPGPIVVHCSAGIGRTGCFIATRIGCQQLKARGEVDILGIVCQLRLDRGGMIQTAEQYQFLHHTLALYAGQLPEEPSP", "test": "HePTP tyrosine phosphatase activity blockers – biochemical, absorbance, leukemia target, primary screen (AID 521);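 note: plate controls were vehicle for no effect and reference inhibitor for full effect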", "details": "recombinant HePTP phosphatase activity, OD absorbance; at 20 µM; stronger effect = higher value"}
{"smiles": "N#CC1=C(N)n2c(s/c(=C\\c3ccc4c(c3)OCO4)c2=O)=C(C#N)C1c1ccc2c(c1)OCO2", "note": "(stereo unspecified)", "inhibition": "86.3% (active)"}
{"smiles": "O=C1c2ccccc2C(=O)c2c(NC3CCCCC3)cccc21", "inhibition": "-14.5% (inactive)"}
{"smiles": "COC(=O)c1sc(NC(=O)C2CCCCC2)c(C#N)c1C", "inhibition": "103% (active)"}
{"smiles": "COc1ccc(-c2nnc(SCC(=O)NN)n2-c2ccccc2)cc1", "inhibition": "-0.1% (inactive)"}
{"smiles": "COc1cc(C(=O)N2CCC(Cc3ccccc3)CC2)c([N+](=O)[O-])cc1OC", "inhibition": "-4.3% (inactive)"}
{"smiles": "O=C(Nc1cccc([N+](=O)[O-])c1)c1ccc2c(c1)C(=O)N(N1C(=O)c3ccccc3C1=O)C2=O", "inhibition": "-5.9% (inactive)"}
{"smiles": "COc1ccc(CCNC(=O)COc2cc(C)c(Cl)c(C)c2)cc1OC", "inhibition": "103% (active)"}
{"smiles": "O=C1/C(=C/c2ccc(-c3ccc(Cl)cc3C(=O)O)o2)Sc2ccccc21", "inhibition": "99% (active)"}
{"smiles": "COC(=O)c1ccccc1NC(=O)c1cncc(Br)c1", "inhibition": "5.5% (inactive) and 4.4% (inactive)"}
{"smiles": "O=C1S/C(=C/c2ccc(-c3ccc(Cl)cc3Cl)o2)C(=O)N1c1ccccc1", "inhibition": "-6.4% (inactive)"}
{"smiles": "O=C(NCc1ccccn1)C(=O)Nc1ccc(Br)cc1", "inhibition": "7.9% (inactive)"}
{"smiles": "CCc1c(C)sc(NC(=O)C2CCCCC2)c1C(=O)OC(C)C", "inhibition": "6.5% (inactive)"}
{"smiles": "COc1cc2c(cc1NC(=O)c1c(-c3c(F)cccc3Cl)noc1C)oc1ccccc12", "inhibition": "-5.8% (inactive)"}
{"smiles": "Cc1ccc(-c2cc(C(=O)Nc3ccccc3)c3ccccc3n2)cc1", "inhibition": "9.3% (inactive)"}
{"smiles": "Cc1ccccc1NC(=O)c1cnn(-c2ccccc2)c1NC(=O)c1ccco1", "inhibition": "7.2% (inactive)"}
{"smiles": "O=C(NC(=O)C(Cl)(Cl)Cl)Nc1ccc(Cl)c(Cl)c1", "inhibition": "3.7% (inactive)"}
{"smiles": "Cc1cc(N2C(=O)NC(=O)/C(=C\\c3cn(C)c4ccccc34)C2=O)ccc1Br", "inhibition": "4.9% (inactive)"}
{"smiles": "CCOCC(=O)Nc1sc2c(c1C(=O)OCC)CCCC2", "inhibition": "3.2% (inactive)"}
{"smiles": "O=[N+]([O-])c1ccc(C2Nc3ccc(OC(F)(F)F)cc3C3C=CCC32)cc1", "note": "(stereo unspecified)", "inhibition": "-9.1% (inactive)"}
{"smiles": "COc1ccc(C(=O)Nc2nc3ccc(C)cc3s2)cc1Br", "inhibition": "4.5% (inactive)"}
{"smiles": "COc1ccc(-c2nc(-c3ccccc3)no2)c(OC)c1", "inhibition": "16.7% (inactive)"}
{"smiles": "COc1ccc(/C=N/n2cnc3sc4c(c3c2=O)CCCC4)cc1OC", "inhibition": "1.7% (inactive)"}
{"smiles": "Clc1ccccc1OCCCN1CCOCC1", "inhibition": "-7.9% (inactive)"}
{"smiles": "CCC(=O)Nc1sc(C(=O)N2CCCCC2)c(C)c1C#N", "inhibition": "7.4% (inactive)"}
{"smiles": "CCOc1ccc(-c2cc(C(=O)Nc3cccc([N+](=O)[O-])c3)c3ccccc3n2)cc1", "inhibition": "11.5% (inactive)"}
{"smiles": "COc1ccc(CC(=O)Nc2ccc(-c3ccc(NC(=O)Cc4ccc(OC)cc4)c(OC)c3)cc2OC)cc1", "inhibition": "-17.3% (inactive)"}
{"smiles": "CCOC(=O)c1ccc(N2NC(=O)/C(=C/c3ccc(Br)cc3)C2=O)cc1", "inhibition": "6.5% (inactive)"}
{"smiles": "O=C(NC(NC(=S)Nc1ccc(I)cc1)C(Cl)(Cl)Cl)c1cccc([N+](=O)[O-])c1", "note": "(stereo unspecified)", "inhibition": "-2.4% (inactive)"}
{"smiles": "CC(C)=CC1C(C(=O)Nc2ccc(C)cn2)C1(C)C", "note": "(stereo unspecified)", "inhibition": "-10.2% (inactive)"}
{"smiles": "CCOc1ccc(N/C(=N\\S(=O)(=O)c2ccc(NC(C)=O)cc2)Nc2nc(C)cc(C)n2)cc1", "inhibition": "104% (active)"}
{"smiles": "CCOc1ccccc1C(=O)NCc1ccco1", "inhibition": "103% (active) and 14.1% (inactive)"}
{"smiles": "O=C(NC(=S)Nc1ccc(-c2nc3cc(Cl)ccc3o2)cc1)c1ccco1", "inhibition": "4.7% (inactive)"}
{"smiles": "O=C1NC(c2ccc(Br)cc2)=N/C1=C/c1ccccc1", "inhibition": "-7.8% (inactive)"}
{"smiles": "CCOC(=O)COc1ccc(/C=C2/NC(=S)NC2=O)cc1OC", "inhibition": "4.1% (inactive)"}
{"smiles": "CCOc1ccccc1C(=O)Nc1ccc(Cl)cc1[N+](=O)[O-]", "inhibition": "-5.6% (inactive)"}
{"smiles": "O=C(N=Nc1c(O)[nH]c2ccc(F)cc12)c1ccccc1O", "inhibition": "-14.6% (inactive)"}
{"smiles": "O=C(Nc1cccc(NC(=O)c2ccc(Cl)cc2Cl)c1)c1ccc(-c2ccc([N+](=O)[O-])cc2)o1", "inhibition": "5.5% (inactive)"}
{"smiles": "COc1ccc([N+](=O)[O-])cc1-c1ccc(/C=C(\\C#N)c2nc3ccc(C)cc3[nH]2)o1", "inhibition": "103% (active)"}
{"smiles": "Nn1c(NCc2ccccc2)nc2ccccc21", "inhibition": "-4.8% (inactive)"}
{"smiles": "COC(=O)c1sc(NC(=O)C(Sc2ccccc2)c2ccccc2)c(C#N)c1C", "note": "(stereo unspecified)", "inhibition": "10.9% (inactive)"}
{"smiles": "CCN(CC)c1ccc(C=C2C(=O)N(C)C(=O)N(C)C2=O)c(O)c1", "inhibition": "-4.9% (inactive)"}
{"smiles": "CCOC(=O)C1=C(C)N=c2s/c(=C\\c3ccc4c(c3)OCO4)c(=O)n2C1c1ccc(C)cc1", "note": "(stereo unspecified)", "inhibition": "1.8% (inactive)"}
{"smiles": "O=C(O)CCCN1C(=O)/C(=C/c2ccccc2)SC1=S", "inhibition": "8.8% (inactive)"}
{"smiles": "Cc1cccc(N(CC(O)CN(C)C)S(=O)(=O)c2ccccc2)c1", "note": "(stereo unspecified)", "inhibition": "-7.9% (inactive)"}
{"smiles": "O=C(NCC1CCCO1)c1cc(-c2ccccc2)nc2ccccc12", "note": "(stereo unspecified)", "inhibition": "-0.5% (inactive)"}
{"smiles": "Cc1[nH]n(-c2ccccc2)c(=O)c1C(=O)C(F)(F)F", "inhibition": "3.1% (inactive)"}
{"smiles": "Cc1oc2ccccc2c1/C=N/n1cnc2sc3c(c2c1=O)CCCC3", "inhibition": "-2.6% (inactive)"}
{"smiles": "O=C1/C(=C/c2ccc(Br)cc2)SC(=S)N1CCc1ccccc1", "inhibition": "3.2% (inactive)"}
{"smiles": "O=C(CCc1ccccc1)Nc1ccc(Cl)cc1", "inhibition": "5.1% (inactive)"}
{"smiles": "O=C(Nc1cccc(O)c1)c1cc2nc(-c3ccc(F)cc3)cc(C(F)(F)F)n2n1", "inhibition": "4.4% (inactive)"}
{"smiles": "O=C1Nc2ccccc2/C1=N\\N=C\\c1c(F)cccc1Cl", "inhibition": "14% (inactive)"}
{"smiles": "O=C(O)C(Sc1nc2ccccc2s1)c1ccccc1", "note": "(stereo unspecified)", "inhibition": "-17.3% (inactive)"}
{"smiles": "O=C(CN1C(=O)/C(=C/c2ccccc2F)SC1=S)Nc1ccccc1F", "inhibition": "-14.9% (inactive)"}
{"smiles": "CN1CCN(CCCCOc2cccc3ccccc23)CC1", "inhibition": "3.9% (inactive)"}
{"smiles": "c1ccc2c(OCCCN3CCOCC3)cccc2c1", "inhibition": "-6.5% (inactive)"}
{"smiles": "COc1cc(OC)cc(C(=O)N/N=C(\\C)CC(=O)Nc2ccccc2-c2ccccc2)c1", "inhibition": "-23.1% (inactive)"}
{"smiles": "COc1ccc(C=Nc2ccc(Sc3ccc([N+](=O)[O-])cc3)cc2)cc1OC", "inhibition": "-1.2% (inactive)"}
{"smiles": "COc1cc(/C=C2/SC(=S)N(C)C2=O)cc([N+](=O)[O-])c1O", "inhibition": "6.6% (inactive)"}
{"smiles": "Cc1[nH]n(-c2ccccc2)c(=O)c1C(c1ccc(C(F)(F)F)cc1)c1c(C)[nH]n(-c2ccccc2)c1=O", "inhibition": "104% (active)"}
{"smiles": "Cc1ccc(-c2ccc(/C=C3\\Sc4ccccc4C3=O)o2)c([N+](=O)[O-])c1", "inhibition": "-1.6% (inactive)"}
{"smiles": "Cc1c(C#N)c2nc3ccccc3n2c(=O)/c1=C\\c1c(O)n(-c2ccc(Br)cc2)[nH]c1=O", "inhibition": "103% (active)"}
